The results in this text go back to PubChem BioAssay.

The subject of assay [1] is Human papillomavirus type 1a protein E7 (residues 44-93). Briefly: small molecules binding HPV E7 44-93 – biochemical, small-molecule microarray, residues 44-93, 635 nm fluorescence, primary screen (AID 1108).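 Also: E7 fragment applied at 1 µg/mL in TBST for 1 h at 4 C; score combines spot fluorescence with its signal to noise ratio.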 The following applies: fluorescence 635 nm, higher = more signal.
Assay [2] can be described thus: hepatitis C replication reporter changes, two-sided – Huh7 cells, luciferase reporter, HCV replication inhibitor project, primary screen (AID 1109).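 Also: huh7 hepatoma cells harbouring a luciferase neomycin HCV replicon reporter; luciferase luminescence as measure of HCV replicon replication; test concentration not given here.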 Particulars: Huh7 HCV replicon luciferase reporter, 48 h; higher = more signal. (A reporter such as luciferase makes a cellular process visible.)
In assay [3] the target is Left-right determination factor 2 (Homo sapiens) (UniProt O00292). Briefly: small molecules binding LEFTY2 protein – biochemical, small-molecule microarray, 635 nm fluorescence scan, primary screen (AID 1110). The following applies: higher = more signal.
Chain of Left-right determination factor 2 (Homo sapiens) (O00292 whole entry, looked up): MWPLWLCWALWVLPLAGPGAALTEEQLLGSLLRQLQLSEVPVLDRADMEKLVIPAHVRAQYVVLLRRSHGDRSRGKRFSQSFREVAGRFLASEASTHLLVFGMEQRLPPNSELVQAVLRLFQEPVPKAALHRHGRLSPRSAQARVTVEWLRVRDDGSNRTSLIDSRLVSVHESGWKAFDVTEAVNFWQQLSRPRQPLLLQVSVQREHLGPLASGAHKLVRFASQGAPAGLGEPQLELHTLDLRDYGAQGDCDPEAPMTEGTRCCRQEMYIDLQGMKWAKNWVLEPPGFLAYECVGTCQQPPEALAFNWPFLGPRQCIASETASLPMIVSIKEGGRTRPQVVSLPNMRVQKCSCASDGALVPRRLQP
Assay [4] has as its target Calmodulin-1 (Homo sapiens) (UniProt P0DP23). Briefly: small molecules binding calmodulin-1 with EGTA – biochemical, small-molecule microarray, Cy5-labelled CALM1, profiling panel (AID 1111).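 Also: labelled calmodulin applied in Tris saline Tween buffer holding calcium plus EGTA and DTT.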 Particulars: Cy5-CALM1 binding fluorescence, higher = more signal.
For assay [5] the target is unchanged. Put plainly: small molecules binding Ca-loaded calmodulin-1 – biochemical, small-molecule microarray, Cy5-labelled CALM1, plus calcium, artefact control for SMM control-protein annotation, profiling panel (AID 1112).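 Also: score merges spot fluorescence with signal to noise from triplicate slides.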 The following applies: Cy5-CALM1 binding fluorescence, higher = more signal.
Assay [6] is described as follows: probe aWnt5a binding to arrayed compounds – biochemical, biotinylated probe, 635/667 nm fluorescence, primary screen (AID 1113).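 Also: score merges 667 nm fluorescence intensity with signal-to-noise per printed feature.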 The following applies: small-molecule microarray, higher = more signal.
A short description of assay [7]: probe aShh binding to arrayed compounds – biochemical, biotinylated probe, 635/667 nm fluorescence, primary screen (AID 1114).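 Also: probe is biotin-labelled aShh protein from a stem cell growth factor screen; measures binding of labelled protein to compounds printed on the slide; score merges feature fluorescence at 667 nm with signal-to-noise.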 Particulars: small-molecule microarray, higher = more signal.
Assay [8] in a line: probe aNog binding to arrayed compounds – biochemical, biotinylated probe, 635/667 nm fluorescence, primary screen (AID 1115).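 Also: probe is biotinylated aNog protein used at 0.15 µg/mL for 1 h at 4 C; z-score combines 667 nm fluorescence of each spot with its signal to noise.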 Particulars: small-molecule microarray, higher = more signal.
Assay [9] has as its target Torsin-1A-interacting protein 1 (Homo sapiens) (UniProt Q5JTV8). Briefly: compound microarray binding of lysate hLAP1 – cell lysate, small-molecule microarray, COS7 lysate, 635/667 nm fluorescence, primary screen (AID 1116). The following applies: 635 nm fluorescence, higher = more signal.
Assay [10] deals with Alpha-bungarotoxin (Bungarus multicinctus) (UniProt P60615). Put plainly: compounds binding labelled alpha-BTX control protein – biochemical, small-molecule microarray, Alexa647 label, 635/667 nm fluorescence, artefact control for SMM control protein annotation, profiling panel (AID 1117). The following applies: alpha-BTX-A647 binding fluorescence, higher = more signal.
Chain of Alpha-bungarotoxin (Bungarus multicinctus) (P60615 whole entry, looked up): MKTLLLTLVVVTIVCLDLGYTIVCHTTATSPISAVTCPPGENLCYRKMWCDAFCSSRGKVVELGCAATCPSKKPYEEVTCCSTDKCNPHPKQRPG

Chain of Torsin-1A-interacting protein 1 (Homo sapiens) (Q5JTV8 whole entry, looked up): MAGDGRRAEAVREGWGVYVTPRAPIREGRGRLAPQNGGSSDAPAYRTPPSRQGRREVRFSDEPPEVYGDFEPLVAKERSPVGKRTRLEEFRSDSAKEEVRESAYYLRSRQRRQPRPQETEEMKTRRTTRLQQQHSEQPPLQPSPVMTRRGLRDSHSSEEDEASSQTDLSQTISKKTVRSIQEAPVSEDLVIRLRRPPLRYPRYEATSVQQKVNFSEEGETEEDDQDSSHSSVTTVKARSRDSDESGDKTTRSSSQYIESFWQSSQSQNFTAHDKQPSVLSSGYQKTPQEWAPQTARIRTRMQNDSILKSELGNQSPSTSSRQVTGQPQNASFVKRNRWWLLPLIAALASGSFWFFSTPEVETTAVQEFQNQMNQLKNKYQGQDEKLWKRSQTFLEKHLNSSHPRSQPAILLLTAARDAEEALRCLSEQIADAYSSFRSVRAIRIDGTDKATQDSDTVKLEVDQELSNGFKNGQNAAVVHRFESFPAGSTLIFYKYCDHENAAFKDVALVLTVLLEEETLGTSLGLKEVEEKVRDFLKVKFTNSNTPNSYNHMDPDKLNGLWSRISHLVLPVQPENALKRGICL

Regarding `O=C1CCCC=C1C(CCc1ccccc1)OC(=O)c1ccc(Br)cc1` (stereo not given), the composite z-score is -2.1 in assay [1]; 0.572 in assay [3]; -1.11 in assay [4]; -0.622 in [5]; -0.124 in assay [6]; -0.147 in [7]. In addition, the composite z-score in assay [8] is -0.348; in assay [9] it was -0.108; in assay [10], -0.334. The z-score in assay [2] amounted to 1.15.

Turning to `Cc1ccc(S(=O)(=O)n2c3ccccc3c3nnc(C(=O)c4ccccc4)nc32)cc1`, the composite z-score in assay [1] is -0.463; in [3], 0.563; in [4], -0.357; in assay [5] it was -0.367; in assay [6], 0.0491; in assay [7], -0.332. The composite z-score was -0.0926 in assay [8], 0.302 in [9] and -0.306 in [10]. In addition, the z-score in [2] worked out at 3.59.

As to `CC(C)CON=C1C[C@@H](O)[C@@H](O)[C@@H]2[C@@H]3C(=O)N(C4CCCCC4)C(=O)[C@@H]3CC[C@@H]12`, the composite z-score in [1] is -0.991; in assay [3], 0.0528; in assay [4], -0.333; in [5] it was -0.558; in assay [6], -0.178; in assay [7], -0.279. Moreover, the figures for the composite z-score in assay [8], in assay [9] and in [10] were -0.417, 0.136 and 0.673, respectively. For the same molecule, the z-score in assay [2] is -1.6.

As for `CO[C@H]1COC(=O)[C@H](C)NC(=O)CC=C[C@@H](C)[C@H](OC)COC(=O)[C@@H](OCc2ccccc2)C=C[C@@H]1C`, the composite z-score in assay [1] is -0.112; in [3], 0.591; in assay [4], -0.306; in assay [5] it was -1.32; in assay [6], -0.233; in assay [7] it was -0.279. In addition, the composite z-score was 0.0021 in [8], 0.129 in assay [9] and -0.233 in assay [10]. Moreover, the z-score in [2] is -0.339.

Consider `COc1ccc(O[C@@H]2[C@H](O)CO[C@H]2C=Cc2ccccc2)cc1`, for which the composite z-score is -0.206 in assay [1]; -0.547 in assay [3]; -0.248 in assay [4]; -0.246 in [5]; -0.0685 in assay [6]; -0.283 in assay [7]. For the same molecule, the composite z-score in assay [8] is 0.0308; in assay [9] it was -0.395; in [10], -0.527. In assay [2], this molecule came in with a z-score of 0.388.

For `CC(C)CON=C1C[C@@H](O)[C@@H](O)[C@@H]2[C@@H]3C(=O)N(C(C)(C)C)C(=O)[C@@H]3CC[C@H]12`, the composite z-score in [1] was 1.05; in assay [3], -0.23; in [4] it was -0.302; in assay [5] it was 0.412; in assay [6] it was -0.124; in [7], -0.262. Moreover, the composite z-score in assay [8] was 0.0589; in assay [9], 0.274; in assay [10], 1.5. In assay [2], this molecule displayed a z-score of -0.451.

In the case of `COc1cccc([C@H]2Oc3ccc(OC)cc3C(=NOC[C@@H](C)[C@H](OCc3ccccc3)C(C)C)[C@@H]2O)c1`, the composite z-score is 0.274 in assay [1]; 0.476 in assay [3]; -0.0749 in assay [4]; 0.619 in assay [5]; -0.206 in [6]; -0.0858 in [7]. Also, the composite z-score in assay [8] amounted to 0.2; in assay [9], 0.251; in assay [10] it was 0.452. Also, the z-score in assay [2] is -2.55.

Regarding `O=C(NN=C1C[C@@H](O)[C@@H](O)[C@@H]2[C@@H]3C(=O)N(C4CCCCC4)C(=O)[C@@H]3CC[C@H]12)OCc1ccccc1`, the composite z-score in assay [1] is -0.342; in [3], 0.393; in [4] it was -0.202; in [5] it was 0.454; in assay [6], -0.0051; in assay [7], -0.542. Besides, the composite z-score in assay [8] was determined as 0.0014; in [9] it was 0.26; in [10], 0.273. This molecule came in with a z-score in assay [2] of -2.03.

In the case of `COC(=O)CC=C[C@@H](C)[C@@H](C=NO[C@H](C)c1cn([C@H](CO)Cc2ccccc2)nn1)NS(=O)(=O)c1ccc(C)cc1`, the composite z-score is 0.37 in [1]; 0.483 in [3]; 0.333 in assay [4]; -0.215 in assay [5]; -0.152 in [6]; 0.178 in [7]. Besides, the composite z-score in assay [8] is -0.0196; in assay [9], 1.42; in assay [10] it was 1.56. The molecule further came in with a z-score in assay [2] of -1.35.

`COC(=O)[C@@H]1CC[C@@H](C)[C@H](c2ccc(Br)cc2)N1`: the composite z-score is -1.2 in assay [1]; 0.445 in [3]; -0.227 in [4]; -0.0163 in assay [5]; -0.136 in assay [6]; -0.226 in [7]. The values for the composite z-score in assay [8], in [9] and in [10] were -0.247, -0.0359 and -0.309, respectively. This molecule also displayed a z-score in assay [2] of -0.198.

With `CC(C)=CCCC(C)=CCON=C1C[C@@H](O)[C@@H](O)[C@@H]2[C@@H]3C(=O)N(Cc4ccccc4)C(=O)[C@@H]3CC[C@H]12`, the composite z-score in assay [1] is 0.759; in assay [3], 0.985; in assay [4], 0.0703; in assay [5], -0.985; in [6] it was -0.164; in assay [7], -0.2. The composite z-score in assay [8] was -0.0223; in assay [9], 0.577; in assay [10], 0.121. The molecule also yielded a z-score in [2] of -2.74.

As to `COc1ccc(O[C@H]2C=C[C@@H](c3ccccc3)O[C@@H]2CON=C2[C@H]3CCn4c(=O)n(-c5ccccc5)c(=O)n4[C@H]3[C@H](O)[C@@H]3O[C@H]23)cc1`, the composite z-score in [1] was 0.807; in [3], 0.505; in assay [4], 0.719; in [5], -0.21; in [6], -0.0192; in assay [7], -0.0769. Besides, the figures for the composite z-score in assay [8], in [9] and in assay [10] were -0.0855, 0.24 and 0.974, respectively. In [2], this molecule returned a z-score of -4.67.

Turning to `CCc1cc2c(nc1CC)CCN(CCC(C)=NO[C@H](C)c1cn([C@@H]3COC[C@H]3O)nn1)C2`, the composite z-score in assay [1] was -0.236; in assay [3] it was 0.368; in [4] it was -0.433; in [5], -0.931; in [6] it was -0.0479; in [7], 0.0723. The composite z-score is -0.172 in [8], 0.651 in assay [9] and 0.173 in [10]. Further, the z-score in [2] was -0.53.
